Data as given in PubChem BioAssay AID1159580 (chemical genetic matrix, 2015).
About 2,000 (36%) of roughly 5,500 compounds were called active. About 18% were inconclusive and are not listed. No stated cut-off is given here; in the data, active means normalized growth mostly below about 0.91 (no sharp cut-off); inconclusive means no clear call, values can overlap the other calls; inactive means mostly above about 0.92. This is one part of the list.

Assay: chemical genetic growth profiling, strain panel (AID 1159580);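 further: tested at 20 µM; growth read once vehicle control cultures reached saturation at 30 °C; 1 = growth at the plate median or of vehicle wells; lower values mean less growth of the strain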
Settings: growth OD

Measured: normalized growth

c1ccc([C@H]2CN3CCSC3=N2)cc1
inactive: S. cerevisiae deletion strains, locus YJR075W, strain HOC1, hits give low values 1.01 | S. cerevisiae deletion strains, locus YKL009W, strain mrt4, hits give low values 1.01 | S. cerevisiae deletion strains, locus YKL068W, hits give low values 1.01 | S. cerevisiae deletion strains, locus YKL085W, strain MDH1 (second series), hits give low values 0.999 | S. cerevisiae deletion strains, locus YKL085W, strain MDH1, hits give low values 0.999 | S. cerevisiae deletion strains, locus YKL160W, strain elf1, hits give low values 1.01 | S. cerevisiae deletion strains, locus YKL190W, strain CNB1, hits give low values 0.998 | S. cerevisiae deletion strains, locus YKR001C, strain vps1, hits give low values 1 | S. cerevisiae deletion strains, locus YKR026C, strain gcn3, hits give low values 1.02 | S. cerevisiae deletion strains, locus YKR091W, strain srl3, hits give low values 0.993 | S. cerevisiae deletion strains, locus YLL001W, strain dnm1, hits give low values 0.99 | S. cerevisiae deletion strains, locus YLL026W, hits give low values 1.01 | S. cerevisiae deletion strains, locus YLL041C, strain sdh2, hits give low values 1.01 | S. cerevisiae deletion strains, locus YLR027C, strain aat2, hits give low values 0.99 | S. cerevisiae deletion strains, locus YLR039C, strain RIC1, hits give low values 1.02 | S. cerevisiae deletion strains, locus YLR058C, strain SHM2, hits give low values 1.01 | S. cerevisiae deletion strains, locus YLR102C, strain apc9, hits give low values 1 | S. cerevisiae deletion strains, locus YLR113W, strain HOG1, hits give low values 1.08 | S. cerevisiae deletion strains, locus YLR221C, strain rsa3, hits give low values 0.979 | S. cerevisiae deletion strains, locus YLR258W, strain gsy2, hits give low values 1.02 | S. cerevisiae deletion strains, locus YLR262C, strain YPT6 (second series), hits give low values 0.999 | S. cerevisiae deletion strains, locus YLR262C, strain YPT6, hits give low values 0.992 | S. cerevisiae deletion strains, locus YLR268W, strain sec22, hits give low values 0.993 | S. cerevisiae deletion strains, locus YLR320W, strain mms22, hits give low values 0.988 | S. cerevisiae deletion strains, locus YLR330W, strain CHS5, hits give low values 1.01 | S. cerevisiae deletion strains, locus YLR342W, strain FKS1 (second series), hits give low values 1.02 | S. cerevisiae deletion strains, locus YLR342W, strain FKS1, hits give low values 1.01 | S. cerevisiae deletion strains, locus YLR357W, strain rsc2, hits give low values 1.03 | S. cerevisiae deletion strains, locus YLR370C, strain arc18, hits give low values 0.999 | S. cerevisiae deletion strains, locus YLR371W, strain rom2, hits give low values 1.01 | S. cerevisiae deletion strains, locus YLR384C, strain iki3, hits give low values 1.01 | S. cerevisiae deletion strains, locus YLR418C, strain cdc73, hits give low values 0.984 | S. cerevisiae deletion strains, locus YML016C, strain PPZ1, hits give low values 1 | S. cerevisiae deletion strains, locus YML032C, strain rad52, hits give low values 1.02 | S. cerevisiae deletion strains, locus YML120C, strain ndi1, hits give low values 0.988 | S. cerevisiae deletion strains, locus YML124C, strain tub3, hits give low values 1 | S. cerevisiae deletion strains, locus YMR058W, strain fet3, hits give low values 1 | S. cerevisiae deletion strains, locus YMR078C, strain ctf18, hits give low values 0.996 | S. cerevisiae deletion strains, locus YMR125W, strain sto1, hits give low values 1.01 | S. cerevisiae deletion strains, locus YMR129W, hits give low values 0.996 | S. cerevisiae deletion strains, locus YMR205C, strain PFK2, hits give low values 1.02 | S. cerevisiae deletion strains, locus YMR223W, strain ubp8, hits give low values 1.01 | S. cerevisiae deletion strains, locus YMR231W, strain pep5, hits give low values 1 | S. cerevisiae deletion strains, locus YMR263W, strain SAP30, hits give low values 1 | S. cerevisiae deletion strains, locus YMR307W, strain GAS1, hits give low values 1.03 | S. cerevisiae deletion strains, locus YNL067W, strain RPL9B, hits give low values 1 | S. cerevisiae deletion strains, locus YNL071W, strain lat1, hits give low values 1.04 | S. cerevisiae deletion strains, locus YNL128W, strain TEP1, hits give low values 1.01 | S. cerevisiae deletion strains, locus YNL153C, strain GIM3, hits give low values 0.988 | S. cerevisiae deletion strains, locus YNL183C, strain NPR1, hits give low values 0.983 | S. cerevisiae deletion strains, locus YNL209W, strain ssb2, hits give low values 0.984 | S. cerevisiae deletion strains, locus YNL233W, strain BNI4, hits give low values 1.01 | S. cerevisiae deletion strains, locus YNL248C, strain rpa49, hits give low values 1 | S. cerevisiae deletion strains, locus YNL250W, strain rad50, hits give low values 1.01 | S. cerevisiae deletion strains, locus YNL271C, strain bni1, hits give low values 1.01 | S. cerevisiae deletion strains, locus YNL298W, strain CLA4, hits give low values 1 | S. cerevisiae deletion strains, locus YNL307C, strain MCK1, hits give low values 1.02 | S. cerevisiae deletion strains, locus YNL322C, strain KRE1 (second series), hits give low values 0.979 | S. cerevisiae deletion strains, locus YNL322C, strain KRE1, hits give low values 1 | S. cerevisiae deletion strains, locus YNR049C, strain mso1, hits give low values 0.994 | S. cerevisiae deletion strains, locus YNR052C, strain pop2, hits give low values 1.01 | S. cerevisiae deletion strains, locus YOL006C, strain TOP1, hits give low values 1.02 | S. cerevisiae deletion strains, locus YOL012C, strain htz1 1.06 | S. cerevisiae deletion strains, locus YOL147C, strain pex11, hits give low values 1 | S. cerevisiae deletion strains, locus YOR001W, strain rrp6, hits give low values 0.961 | S. cerevisiae deletion strains, locus YOR061W, strain CKA2, hits give low values 1 | S. cerevisiae deletion strains, locus YOR069W, strain VPS5, hits give low values 0.995 | S. cerevisiae deletion strains, locus YOR070C, strain gyp1, hits give low values 1.01 | S. cerevisiae deletion strains, locus YOR080W, strain dia2, hits give low values 0.994 | S. cerevisiae deletion strains, locus YOR083W, strain WHI5, hits give low values 0.995 | S. cerevisiae deletion strains, locus YOR106W, strain vam3, hits give low values 1.02 | S. cerevisiae deletion strains, locus YOR136W, strain idh2, hits give low values 0.997 | S. cerevisiae deletion strains, locus YOR144C, strain elg1, hits give low values 1 | S. cerevisiae deletion strains, locus YOR184W, strain ser1, hits give low values 1.02 | S. cerevisiae deletion strains, locus YOR231W, strain MKK1, hits give low values 1.05 | S. cerevisiae deletion strains, locus YOR265W, strain rbl2, hits give low values 1 | S. cerevisiae deletion strains, locus YOR270C, strain vph1, hits give low values 1.02 | S. cerevisiae deletion strains, locus YOR290C, strain snf2, hits give low values 1.01 | S. cerevisiae deletion strains, locus YOR316C, strain cot1, hits give low values 1.01 | S. cerevisiae deletion strains, locus YPL051W, strain arl3, hits give low values 1.01 | S. cerevisiae deletion strains, locus YPL055C, strain LGE1, hits give low values 0.98 | S. cerevisiae deletion strains, locus YPL078C, strain atp4, hits give low values 1.02 | S. cerevisiae deletion strains, locus YPL106C, strain sse1, hits give low values 0.999 | S. cerevisiae deletion strains, locus YPL240C, strain hsp82, hits give low values 1 | S. cerevisiae deletion strains, locus YPL241C, strain CIN2, hits give low values 1.01 | S. cerevisiae deletion strains, locus YPL256C, strain CLN2, hits give low values 1.04 | S. cerevisiae deletion strains, locus YPR119W, strain clb2, hits give low values 1 | S. cerevisiae deletion strains, locus YPR141C, strain kar3, hits give low values 0.999 | S. cerevisiae deletion strains, locus YPR163C, strain tif3, hits give low values 1 | S. cerevisiae deletion strains, locus YPR167C, strain met16, hits give low values 0.998 | S. cerevisiae deletion strains, strain wtn01, hits give low values 0.997 | S. cerevisiae strains, strain wild type, hits give low values 1
